Screens from PubChem.
An excerpt weighted towards active compounds, which were near 13% of everything screened.
Pf growth 96h = Primary qHTS for delayed death inhibitors of the malarial parasite plastid, 96 hour incubation. Potency, µM (series often up to 28.7 µM), actives largely listed as inhibitors. hit rate 6.9% among 320,000. P. falciparum luciferase reporter growth, 96 h
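Two parasite generations (96 h, 37 C, 5% CO2) of compound exposure in infected erythrocytes (0.05% parasitemia, 2% hematocrit). Luciferase-reporter P. falciparum; decreased luminescence indicates inhibited growth, aimed at apicoplast-acting delayed death.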
HCV inh = qHTS Assay for Inhibitors of Hepatitis C Virus (HCV). AID 651820, 2012. Huh7.5.1 HCVcc-Cre infection, luciferase reporter, 44 h. hit rate 3.4% among 340,000. Potency, µM (doses to about 41.8 µM), most hits filed as inhibitors
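After 44 h co-culture of compound, cells and HCVcc-Cre (~0.5 moi), substrate is added for 15 min at room temperature and luciferase measured over 15 sec. Cells were seeded at 1,000/well and pre-cultured 4 h.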
HCMV inh = qHTS Assay for inhibitors of the human cytomegalovirus (HCMV); HFF cells, HCMV-luciferase reporter, 72 h; stronger effect = lower value; activity change, negative = inhibition, % at 57.5 µM; hit rate 4.5% among 410,000; AID 1259415, 2018; in the data active = activity change below about -60%; inconclusive = no clear call, values can overlap the other calls; inactive = above about -39%
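After 16 h attachment at 37C, HFF cells received test compound and HCMV-luciferase (1 PFU/cell); reporter luminescence read 72 h later, data normalized against buffer-only and known inhibitor Salinomycin.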
Pf growth 48h = Primary qHTS for delayed death inhibitors of the malarial parasite plastid, 48 hour incubation. P. falciparum luciferase growth in erythrocytes, 48 h. Potency, µM (doses to about 28.7 µM), usual class: inhibitors. hit rate 5.9% among 310,000. AID 504832, 2011
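Erythrocytes infected with P. falciparum carrying an integrated firefly luciferase reporter (2% hematocrit, 0.1% parasitemia final) were exposed to compounds in RPMI 1640 with 0.5% Albumax at 37 C, 5% CO2. Growth inhibition was scored as reduced luminescence.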
A number is an active result; – = inactive; ? = inconclusive; · = no result shown; [ ] = dose if it differs, or a comment. Unless noted, calls come from the whole dose curve; as a rule, active = well fitted inhibition curve with a large enough effect; inconclusive = small, poorly fitted or top-dose-only effect, or another doubt; inactive = no such curve, though single readings can be large or run the other way.

SMILES | Pf growth 96h | HCV inh | HCMV inh | Pf growth 48h
CCCc1ccc(C2Sc3ccccc3NC3=C2C(=O)c2ccccc23)cc1 (configuration not stated) | · | · | -93 | ·
Cn1nccc1NC(=O)Nc1cccc(Cl)c1 | – | – | – | –
CN1N=C(C(=O)N2CCc3c([nH]c4ccccc34)C2c2ccccc2Cl)CCC1=O (configuration not stated) | 10µM | – | – | 1.7µM
Fc1ccc2c(c1)-c1nc(-c3ccccc3)cc(-c3ccccc3)c1CO2 | · | · | – | ·
CC(=O)Nc1ccc(C(=O)Nc2ccc(S(=O)(=O)NCC3CCCO3)cc2)cc1 (configuration not stated) | – | – | – | 13µM
CCOC(=O)c1cc(OC(=O)c2cccc(Cl)c2)n(-c2ccccc2)n1 | · | · | – | ·
Cc1nn(-c2ccccc2)c(Cl)c1C(=O)N(C)c1nc(-c2ccc(F)cc2)cs1 | 7.38µM | – | · | –
N#Cc1nc(-c2ccc(COc3ccc(Cl)cc3)o2)oc1N1CCCCC1 | · | · | – | ·
COc1ccc2c3c(n(C)c2c1)[C@@H](CO)N(C(C)=O)CC31CN(Cc2nccs2)C1 | · | · | – | ·
c1ccc2c(-c3csc(-c4ccncc4)n3)c[nH]c2c1 | ? | ? | – | –
C[N+]1(CC#CC(O)(c2ccccc2)c2ccccc2)CCCC1 | 5.2µM | – | – | ?
CN(CC(=O)Nc1cccc(F)c1)C(=O)c1ccc(N2CCCC2)c([N+](=O)[O-])c1 | – | ? | -61 | –
O=C(C[C@H]1CC[C@@H]2[C@H](COC[C@@H](O)CN2Cc2cccc(F)c2)O1)NCC1CCCCC1 | · | · | – | ·
COC(=O)C(Nc1cc(OC)ccc1OC)(c1ccc(F)cc1)C(Nc1cc(OC)ccc1OC)c1ccc(Br)cc1 (configuration not stated) | · | · | – | ·
CCCCCCc1cc2cc(-c3nnc(-c4ccc(C)cc4)o3)c(=O)oc2cc1O | · | · | – | ·
Cn1cccc1/C=C1\Cc2ccccc2C1=O | – | ? | – | –
Cc1cc2nc(-c3ccc(=O)[nH]c3)n(Cc3ccccc3)c2cc1C | ? | – | – | ?
CCC(C)NS(=O)(=O)c1ccc(S(=O)(=O)N(CCc2ccc(OC)c(OC)c2)Cc2cccs2)cc1 (configuration not stated) | – | 11.2µM | -64.2 | ?
CC(=O)NCC(=O)N(c1c(C)n(C)n(-c2ccccc2)c1=O)C1(C(=O)NC2CCCC2)CCCCC1 | ? | – | – | –
CCOC(=O)C(Cc1ccccc1)NC(=O)CCc1c(C)nc2nc(C)nn2c1C (configuration not stated) | 7.4µM | – | – | –
CCOC(=O)c1c(-c2ccccc2)csc1NC(=O)c1nc(S(=O)(=O)CC)ncc1Cl | · | · | -98 | ·
Cc1cccc(NC(=O)CSc2nc3ccccc3c3nc(CCn4cncc4C)nn23)c1 | · | · | – | ·
Cn1cnc(S(=O)(=O)N2CCCC(C(=O)NCc3ccc(Cl)cc3)C2)c1 (configuration not stated) | · | · | – | ·
CCOC(=O)c1c(NC(=O)c2cc(-c3ccc(Br)cc3)on2)sc(C)c1C | · | · | – | ·
CC(=O)OC(C)(C)/C=C/C(=O)[C@](C)(O)[C@H]1[C@H](O)C[C@@]2(C)[C@@H]3CC=C4[C@H](C[C@H](O)C(=O)C4(C)C)[C@]3(C)C(=O)C[C@]12C | 3.3µM | – | · | 3.7µM
SMILES | Pf growth 96h | HCV inh | HCMV inh | Pf growth 48h
Cn1c(=O)n(CCCOc2ccc(Br)cc2)c2ccccc21 | · | – | – | –
CSc1ccc(-c2nc3ccc(C)cn3c2Nc2ccccc2C)cc1 | · | · | – | ·
COc1ccccc1Oc1coc2c(CN(C)C)c(O)ccc2c1=O | – | – | – | –
O=C(Nc1ccc(S(=O)(=O)N(Cc2ccccc2)c2ccccc2)cc1)c1ccc(F)cc1 | · | · | – | ·
O=C(Nc1ccc2nn(-c3ccccc3)nc2c1)c1ccc(-c2cccc(Cl)c2)o1 | · | · | -75 | ·
COc1cc(/C=C2\SC(=S)N(NS(=O)(=O)c3ccccc3)C2=O)cc(OC)c1OC | – | – | – | 9.28µM
O=C(NC1CCCC1)C1CCCN(S(=O)(=O)c2cccc3cccnc23)C1 (configuration not stated) | – | – | – | –
CC(=O)Nc1nc2ccccc2n1CCOc1ccccc1Cl | – | – | – | 3.7µM
CN(C)c1ccc(-c2[nH][nH]c(=O)c2NC(=O)c2ccccn2)cc1 | · | · | -61 | ·
CCCCCCc1cc2cc(/C(N)=N/NC(=O)c3ccncc3)c(=O)oc2cc1O | – | ? | – | 3.3µM
CN=c1scc(-c2ccccc2F)n1/N=C(\C)c1cccnc1 | ? | 32µM | – | –
CCC1=C(OC(=O)N(CC)CC)N2C(=O)OC(=NCC(=O)OC)[C@]2(Cc2ccccc2)[C@H]2C1=CC[C@H]1C(=O)N(CC(=O)OC)C(=O)[C@H]12 | ? | – | – | 12µM
CC(=O)c1cccc(NC(=O)C2CCCN(c3nnc(-n4cccc4)s3)C2)c1 (configuration not stated) | · | · | -103 | ·
COc1ccc(C(=O)c2ccc(Br)cc2)cc1 | ? | – | – | 12µM
O=C(NCc1ccccc1)c1cc(C2CCCN(S(=O)(=O)c3ccccc3)C2)on1 (configuration not stated) | · | · | – | ·
CCn1c(=O)c2cc(C(=O)N(C)c3ccccc3F)sc2c2ccccc21 | ? | 1µM | ? | ?
CCOC(=O)C1CCCN(C(=O)c2ccc3c(c2)N(Cc2ccccc2)C(=O)c2ccccc2S3(=O)=O)C1 (configuration not stated) | · | · | – | ·
CC(C)(C)C(C(Oc1ccc(Cl)cc1)n1cncn1)n1nnnc1C(c1cccc(Cl)c1)N1CCCCC1 (configuration not stated) | 2.1µM | ? | · | 1.9µM
C=CCN(c1ccccc1OC)S(=O)(=O)c1cccc(C(=O)OCC(=O)c2c(N)n(C)c(=O)n(C)c2=O)c1 | · | ? | -70 | ·
COC(=O)c1c(C)noc1-c1ccc(Cl)cc1 | – | – | -63.8 | –
CC(C)CN(CCCNC(=O)c1cc(=O)[nH]c2ccc(S(=O)(=O)N3CCCC3)cc12)CC(C)C | · | · | -68 | ·
CCN(CC)S(=O)(=O)c1ccc(/C=C/C(=O)Nc2ccc(N3CCOCC3)cc2)cc1 | 1.9µM | 13µM | -83 | 10µM
COc1cc(C(=O)N/N=C(\c2ccccc2)c2ccccn2)cc(OC)c1OC | 9.3µM | ? | -102 | 0.93µM
O=C(OCC(=O)N(CCc1ccccc1)Cc1ccccc1)c1cc(S(=O)(=O)N2CCOCC2)ccc1F | – | – | – | –
CCn1c(=O)c2c(nc3n2CCN3c2ccccc2)n(C)c1=O | ? | ? | -75 | –
CCOc1ccc(CNC(=O)Cn2c(=O)c3cccn3c3cccnc32)cc1 | · | · | – | ·
O=C(Nc1ccc(F)c(F)c1)C1CCN(S(=O)(=O)c2cccc3nonc23)CC1 | ? | ? | -76.6 | –
COc1cc(NC(=O)c2ccc(-c3cccc([N+](=O)[O-])c3)o2)ccc1NC(=O)C(C)C | – | ? | – | 10µM
O=C(c1cccc(Oc2ccccc2)c1)N1CCN(c2ccccn2)CC1 | – | ? | -71.6 | –
COc1ccc(C(CNC(=O)c2ccc(S(=O)(=O)N(C)C)cc2)N2CCCC2)cc1 (configuration not stated) | ? | – | – | 10µM
